Assay results: the supplement of paper PMC8728848
Shown is part of a subset that was picked to be rich in the strongest signals.

Key:
Test in all cases: glycan array binding signal (z-score within array); higher = stronger binding
Conditions in all cases: glycan notation: IUPAC condensed, linker removed
[1] = molecular target: Fuc(a1-2)Gal(b1-3)GalNAc(b1-3)Gal
Method in brief: (§1)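 The binding signal is a Z-score computed within each array. Data were drawn from 3228 arrays in the Consortium for Functional Glycomics database, restricted to those with a known protein sequence. Scores were averaged over arrays of the same protein sequence at different concentrations or buffers, and over linkers, and negative values can be taken as non-binding.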

[2] = molecular target: Fuc(a1-2)Gal(b1-3)GalNAc(b1-4)[Neu5Ac(a2-3)]Gal(b1-4)Glc
Method in brief: as §1

[3] = molecular target: Fuc(a1-2)Gal(b1-4)GlcNAc
Method in brief: as §1

[4] = molecular target: Fuc(a1-2)[Gal(a1-3)]Gal
Method in brief: as §1

[5] = molecular target: Fuc(a1-2)[GalNAc(a1-3)]Gal(b1-4)[Fuc(a1-3)]GlcNAc
Method in brief: as §1

[6] = molecular target: Fuc(a1-2)[GalNAc(a1-4)]Gal(b1-4)GlcNAc
Method in brief: as §1

[7] = molecular target: Gal(a1-2)Gal
Method in brief: as §1

[8] = molecular target: Gal(b1-3)[Fuc(a1-4)]GlcNAc(b1-3)Gal(b1-4)[Fuc(a1-3)]GlcNAc
Method in brief: as §1

[9] = molecular target: Gal(b1-4)GlcNAc(b1-3)Gal(b1-4)GlcNAc(b1-3)Gal(b1-4)GlcNAc
Method in brief: as §1

[10] = molecular target: Gal(b1-4)GlcNAc(b1-6)Gal(b1-4)GlcNAc(b1-6)GalNAc
Method in brief: as §1

[11] = molecular target: Gal(b1-4)GlcNAc(b1-6)GalNAc
Method in brief: as §1

[12] = molecular target: Gal3S(b1-3)GalNAc
Method in brief: as §1

[13] = molecular target: Gal3S(b1-4)Glc6S
Method in brief: as §1

[14] = molecular target: Gal3S(b1-4)GlcNAc6S
Method in brief: as §1

[15] = molecular target: Gal3S6S(b1-4)GlcNAc6S
Method in brief: as §1

[16] = molecular target: Gal4S6S(b1-4)GlcNAc
Method in brief: as §1

[17] = molecular target: Gal6S(b1-4)Glc6S
Method in brief: as §1

[18] = molecular target: GlcA(b1-3)Gal
Method in brief: as §1

[19] = molecular target: GlcNAc(b1-2)Man(a1-3)[GlcNAc(b1-2)Man(a1-6)]Man(b1-4)GlcNAc(b1-4)GlcNAc
Method in brief: as §1

[20] = molecular target: GlcNAc(b1-4)GlcNAc(b1-4)GlcNAc(b1-4)GlcNAc(b1-4)GlcNAc(b1-4)GlcNAc
Method in brief: as §1

[21] = molecular target: GlcNAc(b1-6)GalNAc
Method in brief: as §1

[22] = molecular target: Man(a1-2)Man(a1-3)[Man(a1-6)]Man(a1-6)[Man(a1-2)Man(a1-3)]Man(b1-4)GlcNAc(b1-4)GlcNAc
Method in brief: as §1

[23] = molecular target: Neu5Ac(a2-3)Gal(b1-3)GalNAc(b1-3)Gal(b1-4)GlcNAc
Method in brief: as §1

[24] = molecular target: Neu5Ac(a2-3)Gal(b1-4)[Fuc(a1-3)]GlcNAc(b1-3)Gal
Method in brief: as §1

[25] = molecular target: Neu5Ac(a2-3)[Neu5Ac(a2-6)]GalNAc
Method in brief: as §1

[26] = molecular target: Neu5Gc(a2-6)GalNAc
Method in brief: as §1

[27] = molecular target: Fuc(a1-2)Gal(b1-3)[Fuc(a1-4)]GlcNAc
Method in brief: as §1

[28] = molecular target: Fuc(a1-2)Gal(b1-4)Glc
Method in brief: as §1

[29] = molecular target: Fuc(a1-2)Gal(b1-4)GlcNAc(b1-3)Gal(b1-4)GlcNAc
Method in brief: as §1

[30] = molecular target: Fuc(a1-2)Gal(b1-4)[Fuc(a1-3)]GalNAc(b1-3)Gal(b1-4)[Fuc(a1-3)]GlcNAc
Method in brief: as §1

[31] = molecular target: Fuc(a1-2)[Gal(a1-3)]Gal(b1-4)Glc
Method in brief: as §1

[32] = molecular target: Fuc(a1-2)[GalNAc(a1-3)]Gal(b1-3)GlcNAc
Method in brief: as §1

[33] = molecular target: Fuc(a1-3)GlcNAc
Method in brief: as §1

[34] = molecular target: Gal(a1-3)[Gal(a1-4)]Gal(b1-4)GlcNAc
Method in brief: as §1

[35] = molecular target: Gal(a1-4)Gal(b1-4)GalNAc
Method in brief: as §1

[36] = molecular target: Gal(b1-3)[GlcNAc(b1-6)]GalNAc
Method in brief: as §1

[37] = molecular target: Gal(b1-4)GlcNAc
Method in brief: as §1

[38] = molecular target: GalNAc(a1-3)Gal
Method in brief: as §1

[39] = molecular target: Glc(a1-4)Glc
Method in brief: as §1

[40] = molecular target: GlcNAc(b1-2)Gal(b1-3)GlcNAc
Method in brief: as §1

[41] = molecular target: Man(a1-2)Man(a1-2)Man(a1-3)Man
Method in brief: as §1

[42] = molecular target: Man(a1-2)Man(a1-2)Man(a1-3)[Man(a1-2)Man(a1-6)[Man(a1-3)]Man(a1-6)]Man(b1-4)GlcNAc(b1-4)GlcNAc
Method in brief: as §1

[43] = molecular target: Man(a1-3)[Man(a1-6)]Man
Method in brief: as §1

[44] = molecular target: Neu5Ac(a2-3)Gal(b1-3)[Fuc(a1-4)]GlcNAc
Method in brief: as §1

[45] = molecular target: Neu5Ac(a2-3)Gal(b1-4)[Fuc(a1-3)]GlcNAc6S
Method in brief: as §1

[46] = molecular target: Neu5Ac(a2-3)[GalNAc(b1-4)]Gal(b1-4)Glc
Method in brief: as §1

B1: S100A12 (Homo sapiens), P80511 (protein)
chain: MTKLEEHLEGIVNIFHQYSVRKGHFDTLSKGELKQLLTKELANTIKNIKDKAVIDEIFQGLDANQDEQVDFQEFISLVAIALKAAHYHTHKE
Which “glycan array binding signal (z-score)” value [1] does the source give for B1 here?
The value was 1.87.

What about the “glycan array binding signal (z-score)” value [2] of the same binder?
Its value is -0.259.

What about the “glycan array binding signal (z-score)” value [3] of the same binder?
The value was -0.748.

And the “glycan array binding signal (z-score)” value [4]?
Its value is -0.758.

And the “glycan array binding signal (z-score)” value [5]?
Its value is -0.154.

And the “glycan array binding signal (z-score)” value [6]?
The value was -0.766.

What about the “glycan array binding signal (z-score)” value [7] of the same binder?
The value was 0.006.

And the “glycan array binding signal (z-score)” value [8]?
Its value is -0.056.

What about the “glycan array binding signal (z-score)” value [9] of the same binder?
Its value is -0.226.

What about the “glycan array binding signal (z-score)” value [10] of the same binder?
The value was -0.768.

And the “glycan array binding signal (z-score)” value [11]?
Its value is -0.528.

And the “glycan array binding signal (z-score)” value [12]?
The value was 0.207.

And the “glycan array binding signal (z-score)” value [13]?
Its value is 2.45.

And the “glycan array binding signal (z-score)” value [14]?
The value was 2.67.

And the “glycan array binding signal (z-score)” value [15]?
Its value is 2.83.

What about the “glycan array binding signal (z-score)” value [16] of the same binder?
The value was 2.91.

And the “glycan array binding signal (z-score)” value [17]?
The value was 2.19.

What about the “glycan array binding signal (z-score)” value [18] of the same binder?
Its value is 0.368.

What about the “glycan array binding signal (z-score)” value [19] of the same binder?
Its value is 1.79.

What about the “glycan array binding signal (z-score)” value [20] of the same binder?
Its value is -0.158.

What about the “glycan array binding signal (z-score)” value [21] of the same binder?
Its value is -0.903.

And the “glycan array binding signal (z-score)” value [22]?
Its value is -0.256.

And the “glycan array binding signal (z-score)” value [23]?
Its value is -0.704.

And the “glycan array binding signal (z-score)” value [24]?
The value was -0.943.

What about the “glycan array binding signal (z-score)” value [25] of the same binder?
Its value is 0.727.

And the “glycan array binding signal (z-score)” value [26]?
The value was -0.009.

B2: TLEC1 (Arabidopsis thaliana), Q9C5Q9 (protein)
chain: MSGASSVSSICSSNVSLIPTGPQVFINFRGKDLRKGFMSFLKPALKKEKINVFIDEQEERGKYLISLFDTIGESKIALVIFSEGYCESHWCMDELVKIKEYMDQNRLIIIPIFYRLDLDVVKDLTGKFGDNFWDLVDKYQPEPKKLHKWTEALFSVCELFSLILPKHSDISDRDFVKSIVKAVKKVQKNFFQRRNGEIEYQDFSVPACKLTITMHESPNEEAVQVTVLNEFYQMKNQSPVPSYEFKFWVDLTRPKGNVFMIDARDLSIAWSEDSNHWTWLPLPNQNSNESVMEIAFLKSASWLDVAGKFDTRYLTPRTRYEVVFVVKLEYTFEWETLVKLKLDLPNTWEKPQEQSVDMFDYISDQWLDIPVGEFTTSKKNVGEISFAMYEHECQLWKSGLFVKGVTIRPKY
With B2 as the binder, how does the “glycan array binding signal (z-score)” value [1] read?
The value was 0.538.

What about the “glycan array binding signal (z-score)” value [27] of the same binder?
Its value is -0.075.

And the “glycan array binding signal (z-score)” value [28]?
The value was 1.08.

And the “glycan array binding signal (z-score)” value [29]?
The value was 0.966.

And the “glycan array binding signal (z-score)” value [30]?
The value was 1.49.

What about the “glycan array binding signal (z-score)” value [4] of the same binder?
The value was -0.268.

What about the “glycan array binding signal (z-score)” value [31] of the same binder?
The value was -0.089.

What about the “glycan array binding signal (z-score)” value [32] of the same binder?
Its value is 0.897.

And the “glycan array binding signal (z-score)” value [33]?
The value was 1.82.

And the “glycan array binding signal (z-score)” value [34]?
The value was -0.228.

And the “glycan array binding signal (z-score)” value [35]?
The value was -0.13.

And the “glycan array binding signal (z-score)” value [36]?
The value was -0.317.

And the “glycan array binding signal (z-score)” value [37]?
Its value is -0.385.

What about the “glycan array binding signal (z-score)” value [13] of the same binder?
The value was 1.16.

What about the “glycan array binding signal (z-score)” value [15] of the same binder?
The value was 12.3.

What about the “glycan array binding signal (z-score)” value [17] of the same binder?
Its value is 1.65.

What about the “glycan array binding signal (z-score)” value [38] of the same binder?
The value was -0.288.

What about the “glycan array binding signal (z-score)” value [39] of the same binder?
Its value is -0.148.

And the “glycan array binding signal (z-score)” value [40]?
The value was -0.386.

What about the “glycan array binding signal (z-score)” value [41] of the same binder?
The value was -0.005.

And the “glycan array binding signal (z-score)” value [42]?
The value was -0.509.

What about the “glycan array binding signal (z-score)” value [43] of the same binder?
The value was -0.105.

What about the “glycan array binding signal (z-score)” value [44] of the same binder?
Its value is -0.525.

What about the “glycan array binding signal (z-score)” value [45] of the same binder?
Its value is -0.464.

What about the “glycan array binding signal (z-score)” value [46] of the same binder?
The value was -0.46.
